PubChem BioAssay

Test: small molecules captured by biotinylated probe aFGF10 – biochemical, small-molecule microarray, fluorescence 635/667, stem cell growth factor project, primary screen (AID 1071);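 also: score merges 667 nm spot intensity and signal to noise from triplicate slides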
Conditions: higher = more signal

**Q.** For C=CC(=C)[C@H]1Oc2ccccc2S(=O)(=O)N2CCC[C@@H]12, which composite z-score is on record?
**A.** -0.185

**Q.** With C=C[C@@H](COC(=O)OC(C)(C)C)N(Cc1ccc(OC)cc1)S(=O)(=O)c1ccc(Br)cc1 as the compound, how does the composite z-score read?
**A.** 0.0626

**Q.** Which composite z-score does the source give for COCC(=C=CC[C@@H](O)c1cccc(OCCO)c1)C[C@@H](O)c1ccccn1 here?
**A.** 0.338

**Q.** For O=C(CS)NCCCCCCNC(=O)[C@@H]1C[C@@H]2C(=O)NCC(=O)N2[C@@H]1c1cccc(OCCO)c1, which composite z-score is on record?
**A.** -0.294

**Q.** For C=C(CC1([C@@H](NP(=O)(c2ccccc2)c2ccccc2)[C@H]2C[C@@H]2CCCC)CC1)c1ccccc1, which composite z-score is on record?
**A.** 0.194

**Q.** With COC(=O)[C@@]1(Cc2ccc(F)cc2)[C@H]2c3cc(C(=O)N(C)C)n(Cc4cc(F)c(F)c(F)c4)c3C[C@H]2CN1C(=O)c1ccccc1 as the compound, how does the composite z-score read?
**A.** 0.593

**Q.** For CN(C)CCCC[C@@H]1NC(=O)[C@H]2C[C@@H](C(=O)NCCCCCCN)[C@@H](c3ccc(O)cc3)N2C1=O, which composite z-score is on record?
**A.** 0.935

**Q.** Which composite z-score does the source give for CN(C)CCCCCCNC(=O)[C@H]1C[C@H]2C(=O)N[C@@H](CCCCN)C(=O)N2[C@H]1c1cccc(OCCO)c1 here?
**A.** 1.15

**Q.** Which composite z-score does the source give for CC(C)=CCCC(C)=CC(O)C1C=CC2C(=O)N(C)C(=O)C2N1Nc1ccccc1 (stereo not given) here?
**A.** 0.942

**Q.** For CCS[C@H]1[C@@H](C(=O)O)[C@H](c2ccc(C)cc2)N(S(=O)(=O)c2ccc(C)cc2)[C@@H]1CC, which composite z-score is on record?
**A.** 1.1

**Q.** Which composite z-score does the source give for CCC(CC)C(O)C1C=CC2C(=O)NC(=O)C2N1Nc1ccc(Cl)cc1Cl (stereo not given) here?
**A.** 0.309

**Q.** With COC(=O)[C@@]1(Cc2ccc(F)cc2)[C@H]2c3cc(C(=O)N(C)C)n(Cc4ccccc4)c3C[C@H]2CN1C(=O)c1ccccc1 as the compound, how does the composite z-score read?
**A.** 0.314

**Q.** For C=CCNC(=O)[C@H]1[C@@H]2C(=O)O[C@@H](c3ccccc3)[C@@H](c3ccccc3)N2[C@@H](c2ccccc2OCCO)[C@]12C(=O)Nc1ccc(C#CCCO)cc12, which composite z-score is on record?
**A.** -0.0077

**Q.** Which composite z-score does the source give for COCCCNC(=O)[C@]1(CCC(=O)OC(C)(C)C)N=C(c2ccc(OCCCO)cc2)O[C@@H]1c1ccccc1CN=[N+]=[N-] here?
**A.** 1.27

**Q.** For O=C1OCCC/C=C\[C@H]2OC34C=CCN(Cc5ccccc5)C(=O)[C@H]3N(CCCO)C(=O)[C@@H]4C12 (stereo not given in full), which composite z-score is on record?
**A.** -0.458

**Q.** For CN1C(=O)C2C=CC(C(O)C3CC=CCC3)N(N(c3ccccc3)c3ccccc3)C2C1=O (stereo not given), which composite z-score is on record?
**A.** -0.0455

**Q.** Which composite z-score does the source give for C=CCC(OC(C)=O)[C@@H]1[C@@H](N(Cc2ccc(-c3cccc(C(F)(F)F)c3)o2)C(=O)c2ccc(C)cc2)c2cc(OCCCO)ccc2N1C(=O)Cc1ccc2ccccc2c1 (stereo not given in full) here?
**A.** 0.205

**Q.** Which composite z-score does the source give for CO[C@H]1O[C@H](CO)[C@@H](OC(=O)Nc2ccccc2)[C@H](OC(=O)Nc2ccccc2)[C@@H]1OC(=O)Nc1ccccc1 here?
**A.** 0.784

**Q.** Which composite z-score does the source give for O=C(OCc1ccccc1)C1=CCC2c3[nH]c4ccccc4c3C(=O)C1N2S(=O)(=O)c1ccccc1[N+](=O)[O-] (stereo not given) here?
**A.** 0.982

**Q.** With C=C(CCCC)/C(=C/C[C@@H](OC(C)=O)c1ccc(OCCO)cc1)c1cnc2ccccc2c1 as the compound, how does the composite z-score read?
**A.** 0.242

**Q.** Which composite z-score does the source give for COc1ccc([Si](C)(C)[C@@H]2[C@@H](CC(=O)N3CCC[C@H]3CO)O[C@]3(C(=O)N(c4ccccc4)c4ccccc43)[C@H]2C)cc1 here?
**A.** 0.713

**Q.** For CC(C)NC(=O)[C@@]1(C)c2ccccc2C(=O)N(Cc2cc(C(F)(F)F)cc(C(F)(F)F)c2)[C@H]1c1ccc(CO)cc1, which composite z-score is on record?
**A.** -0.477

**Q.** For CNS(=O)(=O)c1ccc(C)cc1, which composite z-score is on record?
**A.** 0.248

**Q.** With O=C(c1ccccc1)N1Cc2ccccc2C[C@@]2(COC(c3ccc(OCCCO)cc3)=N2)C1=O as the compound, how does the composite z-score read?
**A.** 0.591

**Q.** Which composite z-score does the source give for COc1ccc(CCNC(=O)[C@@]2(Sc3ccc(C)cc3)CC(=O)N(C3Cc4ccccc4C3)[C@@H]2c2ccc(CO)cc2I)cc1 here?
**A.** -0.183

**Q.** Which composite z-score does the source give for COc1cc2c(cc1OC)CN(C(=O)[C@@H]1[C@H]3C(=O)O[C@H](c4ccccc4)[C@H](c4ccccc4)N3[C@H](c3ccc(O)cc3)[C@@]13C(=O)Nc1ccccc13)CC2 here?
**A.** 0.257

**Q.** With COc1ccc([Si](C)(C)[C@@H]2[C@@H](CCO)O[C@]3(C(=O)N(Cc4ccc(N(C=O)c5ccccc5)cc4)c4ccccc43)[C@H]2C)cc1 as the compound, how does the composite z-score read?
**A.** 0.255

**Q.** Which composite z-score does the source give for COc1cc(COC(C)=O)ccc1OC(C)=O here?
**A.** 0.209

**Q.** With COc1ccccc1CN1C(=O)c2ccccc2[C@@H](C(=O)NC2CC2)[C@@H]1c1ccc(CO)cc1 as the compound, how does the composite z-score read?
**A.** 0.986

**Q.** For CCCC[C@@H]1C[C@H]1[C@@H](NC(=O)c1ccco1)c1ccccc1C(F)(F)F, which composite z-score is on record?
**A.** 0.0033

**Q.** For O=C1C2C=CC(C(O)c3cc(C(F)(F)F)cc(C(F)(F)F)c3)N(n3cnnc3)C2C(=O)N1Cc1ccccc1 (stereo not given), which composite z-score is on record?
**A.** -0.251

**Q.** Which composite z-score does the source give for CN(C)CCCCCCNC(=O)[C@H]1C[C@H]2C(=O)N3CCC[C@H]3C(=O)N2[C@H]1c1ccc(O)cc1 here?
**A.** 1.16

**Q.** Which composite z-score does the source give for O=C1O[C@H](c2ccccc2)[C@H](c2ccccc2)N2[C@H]1[C@@H](C(=O)N1CCCCCCC1)[C@]1(C(=O)Nc3ccc(C#CCCO)cc31)[C@H]2c1ccccc1OCCO here?
**A.** 1.62

**Q.** With C#C[C@H](O[Si](C#Cc1ccc(Oc2ccccc2)cc1)(C(C)C)C(C)C)c1ccccc1 as the compound, how does the composite z-score read?
**A.** 0.853

**Q.** Which composite z-score does the source give for COC(=O)[C@@]1(Cc2ccc(F)cc2)[C@H]2c3cc(C(=O)N(C)C)n(Cc4ccc(Cl)c(C(F)(F)F)c4)c3C[C@H]2CN1C(=O)c1ccccc1 here?
**A.** 0.215
